The values that follow come from ChEMBL document CHEMBL3433997, “St. Jude Leishmania screening dataset” (2016).

Common to all, as to assay type: functional
Experiment [1] concerns the target Solute carrier family 2, facilitated glucose transporter member 1 (Homo sapiens) (UniProt P11166). Kind of experiment: ST_JUDE_LEISH: Cytotoxicity at 2uM final concentration against transgenic Leishmania Mexicana promastigotes LmGLUT1 that are glucose transport deficient and complemented with the human glucose transporter GLUT1. Activity is measured by DNA content using SYBR green in vitro.

Experiment [2] addresses Hexose transporter 1 (Plasmodium falciparum) (UniProt O97467). Kind of experiment: ST_JUDE_LEISH: Cytotoxicity at 2uM final concentration against transgenic Leishmania Mexicana promastigotes LmPfHT that are glucose transport deficient and complemented with the Plasmodium falciparum hexose transporter. Activity is measured by DNA content using SYBR green in vitro.
In experiment [3] the target is Glucose transporter (Leishmania mexicana) (UniProt O61059). Kind of experiment: ST_JUDE_LEISH: Cytotoxicity at 2uM final concentration against transgenic Leishmania Mexicana promastigotes LmGT2 that are glucose transport deficient and complemented with the L. Mexicana glucose transporter 2. Activity is measured by DNA content using SYBR green in vitro.

Chain of Solute carrier family 2, facilitated glucose transporter member 1 (Homo sapiens) (P11166 whole entry): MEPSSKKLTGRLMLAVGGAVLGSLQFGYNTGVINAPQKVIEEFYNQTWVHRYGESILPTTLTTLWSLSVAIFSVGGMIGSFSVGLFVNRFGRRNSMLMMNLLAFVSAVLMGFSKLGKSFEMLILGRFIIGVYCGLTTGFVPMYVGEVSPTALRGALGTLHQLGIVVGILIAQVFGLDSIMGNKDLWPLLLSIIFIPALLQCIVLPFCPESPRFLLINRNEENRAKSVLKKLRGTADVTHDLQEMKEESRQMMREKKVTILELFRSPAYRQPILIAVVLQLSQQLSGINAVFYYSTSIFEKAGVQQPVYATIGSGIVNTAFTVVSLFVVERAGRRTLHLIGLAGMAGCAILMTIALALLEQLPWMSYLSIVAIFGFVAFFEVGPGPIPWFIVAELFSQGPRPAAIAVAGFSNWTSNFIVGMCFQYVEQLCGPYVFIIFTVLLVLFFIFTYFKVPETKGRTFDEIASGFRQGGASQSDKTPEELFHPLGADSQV

Consider `Cc1ccc(NC(=O)c2cc(S(=O)(=O)NC(C)(C)C)ccc2C)nc1`, for which the values for the inhibition in experiment [1], in experiment [2] and in experiment [3] were 0.04%, 0.34% and 2.32%, respectively.
Turning to `CN(C)CCCOc1ccccc1CN1CC[C@H](NC(=O)c2ccc(Cl)c(Cl)c2)C1`, the results for the inhibition in experiment [1], in experiment [2] and in experiment [3] were -0.17%, -0.54% and -2.05%, respectively.
`CC(CCc1ccccc1)NCC(O)c1cccc([N+](=O)[O-])c1` (stereo not given): the inhibition in experiment [1] was -0.26%; in experiment [2], -2.9%; in experiment [3] it was 1.35%.
Regarding `C=CCOC(=O)N1CCC(CNCc2cccc(-c3ccc(-c4nc5cccc(C)c5[nH]4)s3)c2)C1` (stereo not given), the inhibition was -0.28% in experiment [1], -0.37% in experiment [2] and -0.89% in experiment [3].
On to `Cn1cnc(CCNC(=O)c2ccc(-c3cccc(-c4nc5cc(C(F)(F)F)ccc5[nH]4)c3)cc2)c1`, for which the inhibition in experiment [1] came out at 4.83%; in experiment [2], 4.43%; in experiment [3], 5.89%.
On the same counts, the results for `NCC(NC(=O)c1ccc(-c2c[nH]c3ncccc23)s1)c1ccccc1` (stereo not given) are 51.9%, 56.6% and 25.9%.
As for `CC(=O)N1N=C(c2ccc(Cl)cc2)Sc2c1nc(-c1ccccc1)n2C(C)=O`, the inhibition in experiment [1] turned out to be 2.66%; in experiment [2], 1.84%; in experiment [3], 2.48%.
`CC(C)(C)c1ccc(-c2ccccc2CNC(=O)c2cccc(O)c2)cc1`: the inhibition in experiment [1] was 6.97%; in experiment [2], 6.5%; in experiment [3] it was 7.1%.
Regarding `CC(C)n1c(C(C)(C)C)cc2c3c(N)nc(N)nc3ccc21`, the inhibition in experiment [1] stood at 52.7%; in experiment [2] it was 62.4%; in experiment [3], 44.4%.
Consider `CC1(C)N=C(N)N=C(N)N1OCc1ccc2ccccc2c1`, for which the inhibition in experiment [1] is 8.29%; in experiment [2], 7.22%; in experiment [3] it was 6.67%.
On to `O=c1[nH]c2ccc(Nc3nccc(NCCc4ccccc4)n3)cc2[nH]1`, for which the inhibition in experiment [1] came to 1.91%; in experiment [2] it was 4.94%; in experiment [3], 5.12%.
For `C=C1C(C(=O)OCC)=CN(CC)c2cc(O[C@H]3CCN(C(=O)OC(C)(C)C)C3)ccc21`, the results for the inhibition in experiment [1], in experiment [2] and in experiment [3] were 2.71%, 2.53% and -2.32%, respectively.
Regarding `O=C(N[C@@H](Cc1cc(F)cc(F)c1)[C@H](O)CNCc1cccc(C(F)(F)F)c1)c1cc(C2CCCC2)cc(N2CCCC2=O)c1`, the inhibition in experiment [1] stood at 1.51%; in experiment [2], 1.51%; in experiment [3], 1.95%.
Turning to `Cc1oc(-c2ccccc2)nc1CCOc1ccc(C[C@H](Nc2ccccc2C(=O)c2ccccc2)C(=O)NCc2ccccn2)cc1`, the inhibition in experiment [1] turned out to be 4.4%; in experiment [2] it was 4.88%; in experiment [3], 4.35%.
Turning to `COc1cc2c(cc1S(=O)(=O)c1ccc(NC(=O)c3cc4ccccc4s3)cc1)CCN(C)CC2`, the results for the inhibition in experiment [1], in experiment [2] and in experiment [3] were -1.48%, 3.2% and 1.94%, respectively.
On the same counts, the results for `c1ccc(CCNCc2cccc(-c3ccccc3CNCc3ccc4c(c3)OCO4)c2)nc1` are 0.71%, 0.88% and 0.68%.
On to `CCNc1cc(C(=O)NC(Cc2ccccc2)C(O)CNC2CCSCC2)cc(N2CCCC2=O)c1` (stereo not given), for which the inhibition was determined as 3.69% in experiment [1], 3.13% in experiment [2] and 4% in experiment [3].
In the case of `CC(C)(C)c1nn(-c2ccc(Cl)cc2)c2[nH]c(=O)c(CNCc3cccs3)cc12`, the inhibition in experiment [1] was determined as 3.3%; in experiment [2] it was 3.24%; in experiment [3], 2.34%.
On the same counts, the results for `O=C(NCc1cccc(CN2CCOCC2)c1)c1cc(Br)cc(N2CCN(c3ccncc3)CC2)c1` are 0.32%, 0.81% and 0.57%.
Regarding `COc1ccc(CNCc2cccc(-c3ccc(-c4nc5ccccc5[nH]4)cc3)c2)cc1`, the figures for the inhibition in experiment [1], in experiment [2] and in experiment [3] were 3.35%, 1.89% and 3.52%, respectively.
`CCOC(=O)c1cccc(NC(=O)Nc2cc(C)nc3ccccc23)c1`: the inhibition in experiment [1] is 9.1%; in experiment [2], 6.21%; in experiment [3], 5.11%.
With `Fc1ccc2[nH]c(-c3ccc(-c4ccc(CNCC5CCCO5)cc4)s3)nc2c1` (stereo not given), the results for the inhibition in experiment [1], in experiment [2] and in experiment [3] were 11.9%, 9.33% and 11%, respectively.
As to `COc1ccc(C#Cc2ccc(-c3c(C)[nH]c(C)c(Cl)c3=O)cc2)cc1`, the results for the inhibition in experiment [1], in experiment [2] and in experiment [3] were 6.05%, 8.9% and 4.03%, respectively.
Consider `CNC(=O)NC1=NC(C)(C)N(OCCCOc2cc(Cl)c(Cl)cc2Cl)C(N)=N1`, for which the inhibition in experiment [1] was determined as 11.5%; in experiment [2], 11.8%; in experiment [3], 11.6%.
The matching figures for `N#Cc1cccc(NC(=O)Nc2cccc(-c3cccc(-c4nc5ccccc5[nH]4)c3)c2)c1`: 5.25%, 5.22% and 3.75%.
The matching figures for `COc1ccc2nccc(N/N=C/c3ccccc3[N+](=O)[O-])c2c1`: 2.92%, 4.3% and 0.03%.
Turning to `CCc1c(C)nc(-n2nc(C)cc2NC(=O)C2c3ccccc3Oc3ccccc32)[nH]c1=O`, the inhibition in experiment [1] was -0.64%; in experiment [2], -0.55%; in experiment [3] it was 3.35%.
Regarding `CCCCCN1CCCN(Cc2cccc(NC(=O)c3ccc(Cl)c(Cl)c3)c2)CC1`, the inhibition in experiment [1] was -3.68%; in experiment [2], 0.02%; in experiment [3] it was 2.58%.
On to `CCN(CCCN1CCCCC1)c1cc(C)nc(Nc2ccc(Cl)cc2C)n1`, for which the results for the inhibition in experiment [1], in experiment [2] and in experiment [3] were 1.07%, 1.21% and 1.9%, respectively.
Regarding `COc1cc2c(cc1C(F)(F)F)N(C(=O)Nc1ccc(Br)cn1)CC2`, the inhibition is -0.2% in experiment [1], 0.68% in experiment [2] and -1.31% in experiment [3].
For the molecule `CC(C)C(C(=O)Nc1ccc2c(c1)OCO2)c1ccc(Cl)cc1` (stereo not given), the figures for the inhibition in experiment [1], in experiment [2] and in experiment [3] were 3.38%, 2.76% and 1.99%, respectively.
As to `O=S(=O)(NCCN1CCCC1)c1cccc(-c2ccc(CNC3Cc4ccccc4C3)cc2)c1`, the inhibition was 30.3% in experiment [1], 16.9% in experiment [2] and 8.14% in experiment [3].
The matching figures for `O=C(Nc1ccc(Cl)cc1)Nc1cccc(-c2cccc(-c3nc4cc(C(F)(F)F)ccc4[nH]3)c2)c1`: -0.58%, -0.83% and -2.27%.
`CCOC(=O)c1ccc(NC(=O)Nc2ccc(Cn3ncc(N4CCCNCC4)c(Cl)c3=O)cc2)cc1`: the inhibition in experiment [1] worked out at 8.8%; in experiment [2], 12.6%; in experiment [3] it was 7.11%.
As to `O=C(N[C@@H](Cc1ccccc1)C(=O)NC1CCCCC1)c1ccc(O)c(-c2ccc(Cl)c(Cl)c2)c1`, the inhibition in experiment [1] is -0.99%; in experiment [2], 0.22%; in experiment [3] it was -0.73%.
